From PubChem BioAssay
NRP1-CendR mod = modulators of CendR peptide binding to NRP-1, primary screen, biochemical, fluorescence polarization, uHTS | Neuropilin-1 (Homo sapiens), O14786 | FAM-RPARPAR peptide binding to NRP-1 | inhibition, % at 25 µM | 360,000 tested, 0.85% active;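 active = inhibition or corrected inhibition above about 18%, plus a signal ratio from 0.5 to 1.5, limit read from the data, passing the limit was not always enough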
APOBEC3G inh = APOBEC3G DNA deaminase inhibitors, primary screen, biochemical, fluorescence, single-stranded DNA substrate, uHTS | DNA dC->dU-editing enzyme APOBEC-3G (Homo sapiens), Q9HC16 | recombinant A3G, ssDNA deamination FAM/TAMRA fluorescence | inhibition, % at 20 µM | 330,000 tested, 0.28% active | AID 493012, 2011;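 active = inhibition of at least 40% at 20 µM, with no more than 30% in the related APOBEC3A deaminase screen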;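 also: plate controls were DMSO wells with A3G for no effect and wells lacking A3G enzyme for full effect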
CR mimetic SO = reduction of superoxide in aged yeast, primary screen, HTS | S. cerevisiae aged cells, superoxide DHE fluorescence; hits give low values | superoxide response (% of plate mean), % at 10 µM | 330,000 tested, 0.18% active | AID 2690, 2010;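 active = superoxide response under a set limit, about three screen SD below normal, cut at about 65% in these data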;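 also: yeast aged for seven days with compound at 30 °C before DHE staining; 100% = average MFI of all compound-treated wells on the plate with controls excluded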
APOBEC3A inh = APOBEC3A ssDNA deaminase inhibitors, primary screen, selectivity assay for APOBEC3G inhibitor project, biochemical, FAM/TAMRA oligo cleavage fluorescence; 330,000 tested, 0.41% active; AID 493011, 2011; recombinant A3A, FAM/TAMRA ssDNA deamination fluorescence; inhibition, % at 20 µM;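 active = at least 40% inhibition at 20 µM here, with at most 30% in a related deaminase screen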;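 also: plate controls were A3A with DMSO for no effect and wells lacking A3A enzyme for full effect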
Target sequence (P31941 whole entry, looked up): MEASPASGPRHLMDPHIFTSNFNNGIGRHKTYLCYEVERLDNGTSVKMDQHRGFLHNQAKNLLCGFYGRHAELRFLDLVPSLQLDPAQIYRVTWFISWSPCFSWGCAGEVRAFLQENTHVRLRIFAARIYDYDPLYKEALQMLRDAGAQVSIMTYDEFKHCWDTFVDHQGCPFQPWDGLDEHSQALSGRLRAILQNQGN
PfM18AAP inh-1 = PfM18AAP inhibitors, malaria aminopeptidase, primary screen, biochemical, QFRET, recombinant enzyme; H-Glu-NHMec fluorogenic cleavage; inhibition, % at 7.35 µM; AID 1822, 2009; 290,000 tested, 1.2% active; M18 aspartyl aminopeptidase (Plasmodium falciparum 3D7);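 active = inhibition above the campaign mean inhibition over all tested compounds plus 3 SD, cut at about 28% in these data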;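 also: 0% = plate median of test compound wells and 100% = 2 mM ZnCl2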
ALR H2O2 inh = inhibitors of human ALR sulfhydryl oxidase, primary screen, biochemical, H2O2 detection, HRP-luminol luminescence, single point | purified ALR, DTT oxidation | inhibition, % (no concentration beside the values) | FAD-linked sulfhydryl oxidase ALR (Homo sapiens), P55789 | AID 485317, 2010 | 290,000 tested, 3.8% active;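 active = mean replicate inhibition above about 79%, with every replicate also reaching it, limit read from the data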
Target sequence (P55789 whole entry, looked up): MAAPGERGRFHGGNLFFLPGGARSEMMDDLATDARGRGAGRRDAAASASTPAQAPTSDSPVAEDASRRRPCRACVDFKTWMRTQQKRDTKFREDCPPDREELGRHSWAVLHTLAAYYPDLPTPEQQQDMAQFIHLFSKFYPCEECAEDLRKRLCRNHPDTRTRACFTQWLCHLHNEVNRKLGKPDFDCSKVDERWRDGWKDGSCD
PfM18AAP inh-2 = PfM18AAP inhibitors, malaria aminopeptidase, confirmation, biochemical, QFRET, recombinant enzyme, triplicate | H-Glu-NHMec fluorogenic cleavage | inhibition, % at 7.35 µM | 2,400 tested, 28% active | shares compounds with PfM18AAP inh-1;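 active = mean inhibition over replicate wells above the hit cutoff set for the earlier primary screen, cut at about 29% in these data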;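 also: 0% = median of test compound wells and 100% = 2 mM ZnCl2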
CTSL1 counter = cathepsin L1 inhibitors, retest, confirmation, counter-screen for PFM18AAP inhibitor project, biochemical, QFRET, triplicate. shares compounds with PfM18AAP inh-1. purified cathepsin L1, Z-Leu-Arg-MCA fluorescence. inhibition, % at 5.96 µM. 2,400 tested, under 10 active;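 active = average inhibition across replicates above the hit cutoff set in the earlier primary screen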;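 also: 0% = median of test compound wells and 100% = Z-Phe-Ala-diazomethylketone 1 µM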
Starred values were filed as active, the others as inactive; u = inconclusive; x = not tested or not shown. Only some compounds are listed: those with a hit (about 5.2% of all), similar ones and a draw of the others.

SMILES | NRP1-CendR mod | APOBEC3G inh | CR mimetic SO | APOBEC3A inh | PfM18AAP inh-1 | ALR H2O2 inh | PfM18AAP inh-2 | CTSL1 counter
Oc1cc(O)c2c(c1)O[C@H](c1ccc(O)c(O)c1)[C@H](O)C2 | 18 | 3 | 96 | 2 | 81* | 99* | 66* | 1
O=C(C=C(O)c1ccc(Cl)cc1)C(=O)NNC(=O)C(O)(c1ccccc1)c1ccccc1 | -36 | x | x | x | x | x | x | x
Cc1ccc2nc(CSc3nnc(Nc4ccccc4C)s3)cc(=O)n2c1 | -11 | 0 | 103 | 3 | 4 | x | x | x
COc1cc(C2C3=C(CC(C)(C)CC3=O)N(C)C3=C2C(=O)CC(C)(C)C3)ccc1O | -7 | -3 | 108 | -2 | 34* | -23 | -16 | -4
O=C(Nc1cccc(C(F)(F)F)c1)Nn1cnnc1 | -3 | -8 | 99 | 3 | 70* | -5 | 64* | 0
O=[N+]([O-])c1ccc(SCc2ccco2)cc1N1CCOCC1 | 4 | -4 | 104 | 0 | 0 | -1 | x | x
Cc1cc(NC(=O)Nc2cccc(Cl)c2)n(C(C)(C)C)n1 | 6 | -3 | 102 | 4 | -16 | -4 | x | x
COc1cccc(NC(=O)Nn2cnnc2)c1 | -8 | 1 | 110 | 3 | 63* | -2 | 49* | 1
O=C(NCCc1ccccn1)c1ccc(OC(F)F)cc1 | 5 | -6 | 70 | 0 | 2 | -6 | x | x
Cn1c(=O)c2c(nc(OCc3ccc4c(c3)OCO4)n2Cc2ccccc2Cl)n(C)c1=O | 1 | 0 | 96 | -5 | -1 | -2 | x | x
O=C(CCc1c[nH]c2ccccc12)NCCc1ccccc1 | 4 | -8 | 91 | -2 | -5 | 0 | x | x
COc1ccc(CCNC(=O)c2cc(S(=O)(=O)N(C)C)ccc2N2CCCC2)cc1 | 5 | -7 | 94 | 10 | -3 | x | x | x
CCC(C)NC(=O)c1ccc(COc2ccccc2Cl)cc1 (stereo not given) | -6 | 4 | 74 | 1 | 5 | -9 | x | x
O=C(NNc1ncccc1Cl)c1c(Cl)cccc1Cl | 4 | -2 | 106 | -2 | 7 | -4 | x | x
Cc1ccccc1CNC(=O)c1cc2ccccc2o1 | 0 | x | 90 | x | 3 | x | x | x
Cc1cc(C)c(C(=O)c2ccccc2)c(C)c1 | 3 | x | x | x | x | x | x | x
c1ccc(Nc2ccccn2)cc1 | 9 | -7 | 94 | -3 | -4 | -15 | x | x
Cc1ncc([N+](=O)[O-])n1CC(=O)NC1CCCC1 | -2 | 10 | 109 | -1 | -4 | 1 | x | x
CC(=O)Oc1cc2oc(=O)cc(C)c2cc1OC(C)=O | -21 | -1 | 111 | -2 | 47* | 89* | 75* | 19*
O=C(NCCc1ccc(Cl)cc1)C1CCN(S(=O)(=O)c2ccc(Br)s2)CC1 | 4 | -7 | 100 | -2 | 3 | -2 | x | x
O=C(CSc1nc2[nH]ncc2c(=O)n1-c1ccccc1)NCc1cccs1 | 0 | -3 | 103 | 3 | 57* | -2 | 39* | 0
N#CC1=C(N)NC(=S)C(C(N)=O)C1c1ccc([N+](=O)[O-])cc1 (stereo not given) | 4 | 11 | 106 | -1 | 48* | 68 | 35* | 7
Cc1ccc2nc3c(c(Nc4ccc(O)cc4)c2c1)CCC3 | -1 | -2 | 106 | 5 | 33* | u | 10 | -1
